In all, about 1,500 compounds went through this assay and about 140 (9.3%) were called active. How the calls were made is not given here. Only a sample is shown.
assay: false positives in methylated H4 peptide AlphaScreen detection – biochemical, cherry-picked samples, artefact control for NSD2 inhibitor project, dose response (AID 1053174); settings: AlphaScreen artifact counterscreen, preloaded methylated H4 peptide; series mostly up to 10 µM; activity change, negative = signal loss: at the top concentration;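 on activity change, negative = signal loss: 0% = median of neutral control wells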

| Compound | activity change, negative = signal loss | AC35 |
| --- | --- | --- |
| Cc1cccc(OCCC(=O)Nc2ccccc2C(N)=O)c1 | -6.47% (inactive) | – |
| COc1ccc(NC(=O)Cn2nnc(C(=O)NCCc3ccc(OC)c(OC)c3)c2N)cc1 | -5.08% (inactive) | – |
| O=C(Cn1cc(C(F)(F)F)ccc1=O)Nc1ccc2c(c1)OCCO2 | -1.84% (inactive) | – |
| NC1=CC(=O)C(=O)c2cccnc21 | -4.08% (inactive) | – |
| COc1ccc(OC)c(-c2csc(-c3cccs3)n2)c1 | -2% (inactive) | – |
| O=C(/C=C/c1ccc(Cl)cc1Cl)NCc1ccco1 | -1.78% (inactive) | – |
| CC(C)(C)CC(=O)Nc1nnc(SCC(=O)NCc2cccs2)s1 | -0.29% (inactive) | – |
| COCC(C)n1c(SCC(=O)NC2CCCCC2C)nc2ccccc2c1=O (stereo unspecified) | -4.78% (inactive) | – |
| CCOC(=O)c1nnn(-c2nonc2OC)c1-c1ccccc1 | -3.01% (inactive) | – |
| Cc1c(CC(=O)N2CCN(C(=O)C3COc4ccccc4O3)CC2)c(=O)oc2c(O)c(O)ccc12 (stereo unspecified) | -19.2% (inactive) | – |
| O=c1[nH]c(CN2CCOCC2)nc2cc(Cl)ccc12 | -0.282% (inactive) | – |
| CC(=O)c1cc(-c2ccccc2)n(CC(=O)NC2CCCCC2)c1C | -3.2% (inactive) | – |
| COc1cc(C(=O)Nn2c(O)c(C3=c4ccccc4=NC3=O)sc2=S)ccc1O | -2.75% (inactive) | – |
| Cc1ccccc1-n1nc(C)c2c1N=C1C(Cl)=CC(Cl)=CN1C2c1ccc(C(=O)O)cc1 (stereo unspecified) | -5.91% (inactive) | – |
| O=C1C=CC(=O)N1c1ccc(N2CCCCC2)cc1 | 0.066% (inactive) | – |
| Cc1[nH]n(-c2ccccc2)c(=O)c1N=Nc1ccccc1C(=O)N1CCCCC1 | -13.8% (inactive) | – |
| CCOc1ccc(C(CC(=O)O)NC(=O)C23CC4CC(CC(C4)C2)C3)cc1OC (stereo unspecified) | 4.36% (inactive) | – |
| CCOC(=O)c1c(C)[nH]c2c1-c1ccccc1C(=O)C2=O | -0.086% (inactive) | – |
| COc1ccccc1N(C)S(=O)(=O)c1ccc(C(=O)NC2CCCCCC2)cc1 | -2.33% (inactive) | – |
| CC1CCN(CCC(=O)Nc2ccccc2)CC1 | -3.77% (inactive) | – |
| COC(=O)CCCCC1=CCC2C(=O)C=C(O)C2C1 (stereo unspecified) | -3.31% (inactive) | – |
| COc1ccc(NC(=O)C2Cc3c(-c4ccc(Cl)cc4)ccnc3O2)cc1 (stereo unspecified) | 3.24% (inactive) | – |

| Compound | activity change, negative = signal loss | AC35 |
| --- | --- | --- |
| O=C1Nc2cc(C(=O)N3CCC(N4CCCCC4)CC3)ccc2S/C1=C\c1ccccc1 | -9.24% (inactive) | – |
| CCNC(=O)C1(C)CCCN(C(=O)c2ccc3ccccc3n2)C1 (stereo unspecified) | -5.17% (inactive) | – |
| O=C(CN1C(=O)c2ccc([N+](=O)[O-])cc2C1=O)Nc1nnc(C2CC2)s1 | 3.62% (inactive) | – |
| O=C(NCc1ccco1)c1nc(-c2ccccc2)n(-c2ccccc2)n1 | -0.34% (inactive) | – |
| Cc1ccnc(N2CCC(C(=O)NC3CCCCCC3)CC2)n1 | 1.89% (inactive) | – |
| Cc1[nH][nH]c(=O)c1C(c1ccc2c(c1)OCO2)c1c(C)[nH][nH]c1=O | -7.25% (inactive) | – |
| CCN(CC)CCCNC(=O)c1cc(-c2cccc(Cl)c2)on1 | -3.33% (inactive) | – |
| Cc1[nH][nH]c(=O)c1C(c1ccc(-c2ccc(Cl)cc2)o1)c1c(C)[nH][nH]c1=O | -6.16% (inactive) | – |
| Cc1ccc(S(=O)(=O)/N=C2\C=C(NS(=O)(=O)c3ccc(C)cc3)C(=O)c3ccccc32)cc1 | – | 9.17 µM (active) |
| CCN1CCCC1CNc1ncnc2c1[nH]c1ccc(F)cc12 (stereo unspecified) | -7.31% (inactive) | – |
| C=CCc1cccc2cc(C(=O)Nc3ccc(NC(C)=O)cc3)c(=O)oc12 | -3.44% (inactive) | – |
| Oc1ccc(CNc2ccccc2O)cc1 | -4.59% (inactive) | – |
| N#Cc1ccc(CSc2ncccn2)cc1 | -5.04% (inactive) | – |
| O=c1ccc2c(-c3ccccc3S(=O)(=O)O)c3ccc(O)c(O)c3oc-2c1O | – | 0.557 µM (active) |
| COC(=O)[C@H](Cc1ccccc1)NC(=O)Nc1ccc(S(N)(=O)=O)cc1 | -3.74% (inactive) | – |
| CCOc1cc(/C=C/C(=O)OCC(=O)NCCN2C(=O)CSC2=O)ccc1OCC(C)C | -3.73% (inactive) | – |
| O=[N+]([O-])c1ccccc1Nc1ccc(O)cc1 | -22.6% (inactive) | – |
| CCOc1ccccc1Nc1nnc(SCc2ccc(C(=O)OC)o2)s1 | 6.37% (inactive) | – |
| C=CCn1c(=NC(=O)c2ccc(S(=O)(=O)N3CCCC3)cc2)sc2cc(NC(C)=O)ccc21 | -1.39% [at 5 µM] (inactive) | – |
| COC(=O)c1nc(NC(=O)c2ccccc2)n[nH]1 | -0.64% (inactive) | – |
| O=C(CSc1nnc(-c2ccccc2O)o1)NC1CCCCC1 | -3.17% (inactive) | – |
| O=C1C(Cl)=C(Oc2ccccc2)C(=O)c2ccccc21 | -1.11% (inactive) | – |

| Compound | activity change, negative = signal loss | AC35 |
| --- | --- | --- |
| C=CCNCCCCOc1ccccc1 | -2.37% (inactive) | – |
| Cn1ncc2c(Nc3cccc4ccccc34)ncnc21 | -0.685% (inactive) | – |
| Cc1ccc(S(=O)(=O)N(C)C)cc1NC(=O)/C=C/c1cccs1 | -7.91% (inactive) | – |
| O=C(CNC(=O)c1ccccc1)Oc1ccc([N+](=O)[O-])cc1 | -0.899% (inactive) | – |
| O=C(NNC(=O)c1ccc(Cl)nc1)c1ccc(Br)cc1 | 1.02% (inactive) | – |
| CCN(CC)CCCC(C)n1c2nc(=O)[nH]c(=O)c-2nc2cc(Cl)ccc21 (stereo unspecified) | -0.97% (inactive) | – |
| CCOC(=O)c1c(C)[nH]c(C(=O)NCCN2CCOCC2)c1C | -4.69% (inactive) | – |
| CCC1=[N+]([O-])C(C)(/C(C)=N\O)N(O)C1(C)C (stereo unspecified) | -1.82% (inactive) | – |
| CC(=O)N(C1=C(Cl)C(=O)c2ccccc2C1=O)c1ccc(C(=O)O)cc1 | 1.35% (inactive) | – |
| C/C(=N/NC(=O)CCc1ccccc1)c1ccco1 | 1.24% (inactive) | – |
| CS(=O)(=O)N(CC(=O)NCc1ccco1)c1ccc2c(c1)OCO2 | -6.79% (inactive) | – |
| Cc1sc2ncnc(SCC(=O)Nc3ccc(CN4CCCC4)cc3)c2c1C | -3.43% (inactive) | – |
| Cc1ccc(C(=O)Cn2cc([N+](=O)[O-])nc2C)cc1 | 3.46% (inactive) | – |
| COc1ccc(S(=O)(=O)N2CCCC(C(=O)NCCCn3ccnc3)C2)cc1OC (stereo unspecified) | -0.456% (inactive) | – |
| CN(C(=O)CN1C(=O)S/C(=C\c2ccccc2F)C1=O)C1CCS(=O)(=O)C1 (stereo unspecified) | -3.69% (inactive) | – |
| C(=N/Nc1cc(N2CCOCC2)nc(N2CCOCC2)n1)/c1ccccc1 | -3.4% (inactive) | – |
| Cc1ccc(/C=N/NC(=O)c2cc3ccccc3cc2O)o1 | 0.575% (inactive) | – |
| Cc1ccc(-c2ccc(/C=N/NC(=O)CN3CCOCC3)o2)cc1[N+](=O)[O-] | -5.05% (inactive) | – |
| Cc1cc(=O)[nH]c(N/N=C/c2c(C)nn(-c3ccccc3Cl)c2Cl)n1 | -5.79% (inactive) | – |
| Clc1ccc(C2=CSC3=Nc4cccc5cccc(c45)N23)cc1 | -4.57% (inactive) | – |
| CCN(CC)CCOc1ccc2c(c1)C(=NNC(=O)c1ccccn1)c1cc(OCCN(CC)CC)ccc1-2 | -19.1% (inactive) | – |
| CCN(CC)S(=O)(=O)c1ccc(N2CCN(C)CC2)c(NC(=O)Nc2ccccc2F)c1 | -5.39% (inactive) | – |

— PubChem BioAssay AID1053174 (Broad Institute, 2014)
